Assay results taken from the supplement of paper PMC10849652.
About 7,900 targets were measured; listed, in parts, are those with a hit and a random draw of the rest. About 0.6% of all pairs of compound and target were hits.

Experiments:
Assay in all cases: log2 fold change, soluble protein after heating vs DMSO (PISA); higher = thermal stabilisation; K562 cells, 10 uM, 30 min; active = over 0.2 and 3.5 SD of the protein, either way, in both replicates (recomputed)
IRAK-1-4 Inhibitor I = compound: C1COCCN1CCN2C3=CC=CC=C3N=C2NC(=O)C4=CC(=CC=C4)[N+](=O)[O-] [IRAK-1-4 Inhibitor I]
Procedure, shortened: (§1)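 Soluble protein was quantified by TMTpro 16plex LC-MS/MS after channel sums were equalised. It was obtained as the supernatant after 21,000xg for 90 min from pooled aliquots of K562 cells (2×10^6 cells/mL, 10 μM compound, 30 min) heated for 3 min across 48°C-58°C and extracted in PBS with 0.5% NP-40 at 4°C. Thermal stability values are relative to control samples and come from duplicates. They are given as log2 fold changes.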

ibrutinib = compound: C=CC(=O)N1CCC[C@@H](n2nc(-c3ccc(Oc4ccccc4)cc3)c3c(N)ncnc32)C1 [ibrutinib]
Procedure, shortened: as §1

[1] = compound: CC(=O)c1cnc2ccc(-c3cc(Cl)c(O)c(Cl)c3)nc2c1N[C@H]1CC[C@H](CN(C)C)CC1
Procedure, shortened: as §1

ralimetinib = compound: CC(C)(C)Cn1c(N)nc2ccc(-c3[nH]c(C(C)(C)C)nc3-c3ccc(F)cc3)nc21 [ralimetinib]
Procedure, shortened: as §1

[2] = compound: CC(C)(O)CC(=O)NCCn1ccc2ncnc(Nc3ccc(Oc4cccc(C(F)(F)F)c4)c(Cl)c3)c21
Procedure, shortened: as §1

[3] = compound: CC(C)C1=C2N=C(C=C(N2N=C1)NCC3=CC=CC=C3)NCCCCCCN
Procedure, shortened: as §1

[4] = compound: CC(C)C[C@@H](C=O)NC(=O)[C@H](CC(C)C)NC(=O)[C@H](CC(C)C)NC(=O)OCc1ccccc1
Procedure, shortened: as §1

pinometostat = compound: CC(C)N(C[C@H]1O[C@@H](n2cnc3c(N)ncnc32)[C@H](O)[C@@H]1O)[C@H]1C[C@@H](CCc2nc3cc(C(C)(C)C)ccc3[nH]2)C1 [pinometostat]
Procedure, shortened: as §1

[5] = compound: CC1=C(C(CC(=O)N1)C2=CC=C(C=C2)C(F)(F)F)C(=O)NC3=C(C=C4C(=C3)C=NN4)F
Procedure, shortened: as §1

[6] = compound: CC1=C(C2=C(C=C1)C(=O)C3=CC=CC=C3N2CCCN)C
Procedure, shortened: as §1

[7] = compound: CC1=C(C=C(C=C1)NC(=O)C2=CC(=CC=C2)C(C)(C)C#N)NC3=CC4=C(C=C3)N=CN(C4=O)C
Procedure, shortened: as §1

[8] = compound: CC1=C(C=C(C=C1)NC(=O)C2=CC(=CC=C2)N(C)C)NC(=O)C3=CC=C(C=C3)O
Procedure, shortened: as §1

[9] = compound: CC1=CC=C(C=C1)SC2=C3C=C(SC3=CN=C2)C(=O)N
Procedure, shortened: as §1

[10] = compound: CC1=NC(=CC=C1)C2=C(N=C(N2)C(C)(C)C)C3=CC4=NC=CN=C4C=C3
Procedure, shortened: as §1

Nexturastat A = compound: CCCCN(Cc1ccc(C(=O)NO)cc1)C(=O)Nc1ccccc1 [Nexturastat A]
Procedure, shortened: as §1

vemurafenib = compound: CCCS(=O)(=O)Nc1ccc(F)c(C(=O)c2c[nH]c3ncc(-c4ccc(Cl)cc4)cc23)c1F [vemurafenib]
Procedure, shortened: as §1

[11] = compound: CCCS(=O)(=O)Nc1ccc(F)c(C(=O)c2c[nH]c3ncc(Cl)cc23)c1F
Procedure, shortened: as §1

[12] = compound: CCCc1cc(C)[nH]c(=O)c1CNC(=O)c1cc(-c2ccnc(N3CCN(C)CC3)c2)cc2c1cnn2C(C)C
Procedure, shortened: as §1

givinostat = compound: CCN(CC)Cc1ccc2cc(COC(=O)Nc3ccc(C(=O)NO)cc3)ccc2c1 [givinostat]
Procedure, shortened: as §1

barasertib = compound: CCN(CCCOc1ccc2c(Nc3cc(CC(=O)Nc4cccc(F)c4)[nH]n3)ncnc2c1)CCOP(=O)(O)O [barasertib]
Procedure, shortened: as §1

Measured: log2 fold change

U2AF2 (UniProt P26368)
UniProt P26368, sequence (P26368 whole entry, looked up): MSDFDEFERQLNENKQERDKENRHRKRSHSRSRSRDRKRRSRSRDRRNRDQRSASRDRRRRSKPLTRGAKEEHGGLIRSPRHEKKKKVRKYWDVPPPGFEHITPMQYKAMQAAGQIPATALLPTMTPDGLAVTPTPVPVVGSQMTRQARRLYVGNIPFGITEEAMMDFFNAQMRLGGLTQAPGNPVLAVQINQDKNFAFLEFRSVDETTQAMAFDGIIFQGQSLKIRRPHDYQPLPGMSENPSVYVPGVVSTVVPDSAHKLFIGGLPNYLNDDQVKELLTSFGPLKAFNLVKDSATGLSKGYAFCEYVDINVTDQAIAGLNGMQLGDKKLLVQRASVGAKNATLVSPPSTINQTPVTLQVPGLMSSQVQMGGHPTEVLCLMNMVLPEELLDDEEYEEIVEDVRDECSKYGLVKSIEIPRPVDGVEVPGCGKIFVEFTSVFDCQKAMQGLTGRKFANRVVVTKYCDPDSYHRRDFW
inactive: IRAK-1-4 Inhibitor I -0.069 | ibrutinib 0.029 | ralimetinib 0.03 | [2] -0.011 | [3] -0.102 | [4] 0.028 | pinometostat 0.03 | [5] -0.04 | [6] 0.192 | [7] -0.076 | [8] 0.005 | [9] -0.066 | [10] 0.047 | Nexturastat A -0.048 | vemurafenib 0.031 | [11] 0.001 | [12] -0.028 | givinostat 0.002 | barasertib -0.015
active: [1] -0.313

TNFAIP8 isoform 4 (UniProt O95379)
UniProt O95379, sequence (O95379 whole entry, looked up): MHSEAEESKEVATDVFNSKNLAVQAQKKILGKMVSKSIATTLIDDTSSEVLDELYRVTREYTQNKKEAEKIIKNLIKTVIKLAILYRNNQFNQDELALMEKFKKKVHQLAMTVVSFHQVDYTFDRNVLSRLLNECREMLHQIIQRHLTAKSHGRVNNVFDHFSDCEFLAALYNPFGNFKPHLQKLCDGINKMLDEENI
inactive: IRAK-1-4 Inhibitor I -0.018 | ibrutinib -0.036 | [1] -0.036 | ralimetinib 0 | [2] -0.037 | [3] -0.075 | [4] -0.047 | pinometostat -0.065 | [5] -0.001 | [6] -0.037 | [7] -0.019 | [8] -0.013 | [9] -0.021 | [10] 0.051 | Nexturastat A -0.102 | vemurafenib 0.014 | [11] -0.102 | [12] -0.052 | givinostat 0.003 | barasertib 0.065

USP9X (UniProt Q93008)
inactive: IRAK-1-4 Inhibitor I -0.006 | ibrutinib -0.041 | [1] -0.011 | ralimetinib 0.02 | [2] -0.117 | [3] -0.177 | [4] 0.01 | pinometostat 0.042 | [5] 0.002 | [6] 0.038 | [7] -0.015 | [8] -0.02 | [9] -0.009 | [10] 0.023 | Nexturastat A 0.015 | vemurafenib 0.019 | [11] 0.075 | [12] 0.007 | givinostat 0.025 | barasertib 0.043

WAPL isoform 3 (UniProt Q7Z5K2)
inactive: IRAK-1-4 Inhibitor I -0.086 | ibrutinib -0.002 | [1] -0.05 | ralimetinib -0.072 | [2] -0.057 | [3] -0.339 | [4] 0.125 | pinometostat 0.054 | [5] -0.003 | [6] -0.056 | [7] -0.038 | [8] -0.109 | [9] 0.056 | [10] -0.006 | Nexturastat A -0.134 | vemurafenib 0.097 | [11] 0.083 | [12] -0.054 | givinostat 0.149 | barasertib 0.201

TNPO1 (UniProt Q92973)
UniProt Q92973, sequence (Q92973 whole entry, looked up): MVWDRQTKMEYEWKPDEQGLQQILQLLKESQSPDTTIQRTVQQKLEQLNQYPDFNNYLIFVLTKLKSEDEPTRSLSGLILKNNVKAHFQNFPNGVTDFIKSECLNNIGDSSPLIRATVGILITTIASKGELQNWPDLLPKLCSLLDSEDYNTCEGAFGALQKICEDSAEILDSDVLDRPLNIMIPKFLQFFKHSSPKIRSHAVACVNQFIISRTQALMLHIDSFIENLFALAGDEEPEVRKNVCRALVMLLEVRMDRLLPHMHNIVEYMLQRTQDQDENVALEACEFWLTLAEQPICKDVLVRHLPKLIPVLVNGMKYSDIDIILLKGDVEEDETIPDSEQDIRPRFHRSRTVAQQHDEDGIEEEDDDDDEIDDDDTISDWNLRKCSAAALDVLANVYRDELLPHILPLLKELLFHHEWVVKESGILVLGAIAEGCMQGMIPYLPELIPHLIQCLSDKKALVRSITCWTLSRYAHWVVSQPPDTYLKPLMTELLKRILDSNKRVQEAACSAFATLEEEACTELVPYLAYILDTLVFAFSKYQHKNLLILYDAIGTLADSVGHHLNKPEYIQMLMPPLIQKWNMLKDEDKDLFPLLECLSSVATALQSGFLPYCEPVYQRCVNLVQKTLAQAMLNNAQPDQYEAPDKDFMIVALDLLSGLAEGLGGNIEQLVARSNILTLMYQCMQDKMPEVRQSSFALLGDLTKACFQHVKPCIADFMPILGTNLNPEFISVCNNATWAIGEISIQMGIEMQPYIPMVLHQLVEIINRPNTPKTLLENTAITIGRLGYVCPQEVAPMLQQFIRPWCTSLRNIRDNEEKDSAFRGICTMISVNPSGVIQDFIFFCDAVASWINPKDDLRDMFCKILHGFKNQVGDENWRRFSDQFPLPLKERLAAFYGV
active: [6] -0.231
inactive: IRAK-1-4 Inhibitor I 0.01 | ibrutinib 0.001 | [1] 0.043 | ralimetinib -0.01 | [2] -0.029 | [3] -0.193 | [4] -0.011 | pinometostat -0.006 | [5] 0.032 | [7] 0.041 | [8] 0 | [9] 0.037 | [10] 0 | Nexturastat A -0.017 | vemurafenib 0.015 | [11] 0.064 | [12] -0.009 | givinostat 0.015 | barasertib -0.005

XPNPEP3 (UniProt Q9NQH7)
UniProt Q9NQH7, sequence (Q9NQH7 whole entry, looked up): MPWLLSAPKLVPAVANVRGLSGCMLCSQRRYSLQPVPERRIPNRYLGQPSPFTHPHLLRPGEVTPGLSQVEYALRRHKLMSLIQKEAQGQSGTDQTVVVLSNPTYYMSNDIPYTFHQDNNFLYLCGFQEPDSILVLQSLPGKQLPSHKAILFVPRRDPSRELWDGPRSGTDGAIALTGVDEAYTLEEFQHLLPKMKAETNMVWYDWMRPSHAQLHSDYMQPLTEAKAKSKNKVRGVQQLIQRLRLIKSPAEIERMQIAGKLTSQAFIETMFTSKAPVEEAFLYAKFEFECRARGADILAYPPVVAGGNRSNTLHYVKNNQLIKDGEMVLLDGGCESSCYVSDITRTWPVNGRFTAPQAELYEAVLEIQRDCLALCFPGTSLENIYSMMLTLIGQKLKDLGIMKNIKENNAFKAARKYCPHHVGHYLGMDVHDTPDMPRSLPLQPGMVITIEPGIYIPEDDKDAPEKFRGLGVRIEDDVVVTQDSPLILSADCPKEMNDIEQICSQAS
inactive: IRAK-1-4 Inhibitor I 0.061 | ibrutinib 0.044 | [1] 0.019 | ralimetinib -0.013 | [2] 0.021 | [3] -0.002 | [4] -0.018 | pinometostat -0.015 | [5] -0.003 | [6] -0.028 | [7] -0.045 | [8] 0.024 | [9] 0.005 | [10] 0.017 | Nexturastat A -0.08 | vemurafenib 0.011 | [11] -0.012 | [12] 0.013 | givinostat -0.218 | barasertib -0.016

VAMP7 (UniProt P51809)
inactive: IRAK-1-4 Inhibitor I 0.018 | ibrutinib -0.048 | [1] -0.041 | ralimetinib -0.022 | [2] -0.006 | [3] -0.169 | [4] -0.001 | pinometostat -0.027 | [5] -0.011 | [6] 0.025 | [7] -0.014 | [8] 0.011 | [9] 0.053 | [10] 0.005 | Nexturastat A -0.069 | vemurafenib 0.022 | [11] -0.01 | [12] -0.016 | givinostat 0.011 | barasertib 0.017

VRK1 (UniProt Q99986)
inactive: IRAK-1-4 Inhibitor I -0.041 | ibrutinib 0.032 | [1] 0.338 | ralimetinib -0.033 | [2] -0.32 | [3] -0.013 | [4] 0.055 | pinometostat -0.008 | [5] -0.027 | [7] -0.089 | [8] -0.121 | [9] 0.096 | [10] 0.063 | Nexturastat A -0.085 | vemurafenib 0.122 | [11] 0.072 | [12] 0.108 | givinostat 0.046 | barasertib 0.075
active: [6] 0.433

VPS8 (UniProt Q8N3P4)
UniProt Q8N3P4, sequence (Q8N3P4 whole entry, looked up): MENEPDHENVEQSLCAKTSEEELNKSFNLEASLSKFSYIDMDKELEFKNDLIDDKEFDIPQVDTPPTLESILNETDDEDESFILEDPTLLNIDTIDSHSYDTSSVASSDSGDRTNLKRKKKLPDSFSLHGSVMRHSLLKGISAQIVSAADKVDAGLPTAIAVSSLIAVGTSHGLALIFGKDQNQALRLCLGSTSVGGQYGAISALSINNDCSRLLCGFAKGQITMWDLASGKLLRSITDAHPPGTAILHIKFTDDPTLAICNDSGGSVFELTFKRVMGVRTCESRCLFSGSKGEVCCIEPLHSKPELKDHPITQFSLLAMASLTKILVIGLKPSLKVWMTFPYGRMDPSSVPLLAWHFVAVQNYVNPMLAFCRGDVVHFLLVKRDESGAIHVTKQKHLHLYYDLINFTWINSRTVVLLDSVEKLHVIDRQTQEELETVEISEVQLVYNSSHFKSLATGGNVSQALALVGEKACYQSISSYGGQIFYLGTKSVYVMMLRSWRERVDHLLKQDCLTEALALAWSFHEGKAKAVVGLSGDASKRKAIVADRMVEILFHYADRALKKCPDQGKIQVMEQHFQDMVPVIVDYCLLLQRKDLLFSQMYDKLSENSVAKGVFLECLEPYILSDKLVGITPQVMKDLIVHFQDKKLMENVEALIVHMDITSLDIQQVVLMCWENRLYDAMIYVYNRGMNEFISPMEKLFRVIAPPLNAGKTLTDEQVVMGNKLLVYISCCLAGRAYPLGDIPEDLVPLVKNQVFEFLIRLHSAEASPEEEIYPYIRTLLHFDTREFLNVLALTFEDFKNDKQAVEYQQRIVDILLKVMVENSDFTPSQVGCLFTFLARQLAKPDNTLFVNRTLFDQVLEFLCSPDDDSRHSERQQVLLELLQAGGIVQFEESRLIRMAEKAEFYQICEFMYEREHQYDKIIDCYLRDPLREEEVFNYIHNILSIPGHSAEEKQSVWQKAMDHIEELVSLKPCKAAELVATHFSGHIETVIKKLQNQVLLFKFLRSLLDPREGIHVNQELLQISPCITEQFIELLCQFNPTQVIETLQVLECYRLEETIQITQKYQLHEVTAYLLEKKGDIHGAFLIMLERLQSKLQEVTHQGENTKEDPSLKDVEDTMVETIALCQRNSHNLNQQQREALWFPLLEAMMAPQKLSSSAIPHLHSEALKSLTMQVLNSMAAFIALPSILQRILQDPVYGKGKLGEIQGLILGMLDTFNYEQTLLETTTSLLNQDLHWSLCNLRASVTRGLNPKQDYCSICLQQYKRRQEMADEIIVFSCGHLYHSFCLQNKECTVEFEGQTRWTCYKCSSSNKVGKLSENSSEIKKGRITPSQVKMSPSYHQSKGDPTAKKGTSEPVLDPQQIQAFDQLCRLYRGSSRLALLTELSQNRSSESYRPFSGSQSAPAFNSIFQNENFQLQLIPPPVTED
inactive: IRAK-1-4 Inhibitor I -0.085 | ibrutinib -0.117 | [1] -0.004 | ralimetinib 0.088 | [2] -0.079 | [3] -0.254 | [4] 0.052 | pinometostat 0.039 | [5] 0.026 | [6] 0.015 | [7] -0.011 | [8] -0.003 | [9] -0.034 | [10] 0.058 | Nexturastat A 0.032 | vemurafenib 0.048 | [11] 0.126 | [12] -0.04 | givinostat 0.014 | barasertib 0.028

WDR46 (UniProt O15213)
inactive: IRAK-1-4 Inhibitor I -0.159 | ibrutinib 0.099 | [1] 0.15 | ralimetinib 0.175 | [2] 0.066 | [3] 0.192 | [4] 0.154 | pinometostat 0.242 | [5] 0.033 | [6] -0.382 | [7] 0.039 | [8] -0.021 | [9] -0.001 | [10] -0.102 | Nexturastat A 0.216 | vemurafenib -0.135 | [11] -0.026 | [12] 0.136 | givinostat -0.05 | barasertib -0.064

TRAPPC6B (UniProt Q86SZ2)
inactive: IRAK-1-4 Inhibitor I -0.022 | ibrutinib 0.032 | [1] -0.001 | ralimetinib -0.015 | [2] -0.138 | [3] 0.032 | [4] 0.032 | pinometostat -0.036 | [5] 0.004 | [6] 0.004 | [7] 0.022 | [8] -0.01 | [9] 0.049 | [10] 0.07 | Nexturastat A -0.097 | vemurafenib 0.009 | [11] 0.02 | [12] -0.063 | givinostat -0.02 | barasertib 0.008

XRCC5 (UniProt P13010)
active: [3] -0.505
inactive: IRAK-1-4 Inhibitor I -0.264 | ibrutinib -0.104 | [1] -0.214 | ralimetinib 0.083 | [2] -0.175 | [4] 0.126 | pinometostat -0.01 | [5] 0 | [6] -0.065 | [7] 0.073 | [8] -0.08 | [9] 0.044 | [10] 0.143 | Nexturastat A 0.033 | vemurafenib 0.115 | [11] 0.189 | [12] 0.109 | givinostat 0.234 | barasertib 0.143

WEE1 (UniProt P30291)
active: [1] -1.1
inactive: IRAK-1-4 Inhibitor I 0.025 | ibrutinib 0.013 | ralimetinib 0.037 | [2] -0.034 | [3] -0.019 | [4] 0.296 | pinometostat 0.066 | [5] 0.05 | [6] 0.263 | [7] -0.037 | [8] 0.02 | [9] -0.304 | [10] -0.046 | Nexturastat A 0.322 | vemurafenib 0 | [11] 0 | [12] -0.137 | givinostat 0.037 | barasertib -0.005

WNK1 isoform 7 (UniProt Q9H4A3)
inactive: IRAK-1-4 Inhibitor I 0.015 | ibrutinib 0.01 | [1] -0.213 | ralimetinib -0.045 | [2] 0.017 | [3] -0.005 | pinometostat 0.004 | [5] -0.011 | [6] 0.027 | [7] -0.047 | [8] 0.426 | [9] -0.006 | [10] -0.019 | Nexturastat A -0.03 | vemurafenib -0.023 | [11] 0.004 | [12] -0.006 | givinostat 0.03 | barasertib 0.032
active: [4] 0.476

WASHC2A (UniProt Q641Q2)
UniProt Q641Q2, sequence (Q641Q2 whole entry, looked up): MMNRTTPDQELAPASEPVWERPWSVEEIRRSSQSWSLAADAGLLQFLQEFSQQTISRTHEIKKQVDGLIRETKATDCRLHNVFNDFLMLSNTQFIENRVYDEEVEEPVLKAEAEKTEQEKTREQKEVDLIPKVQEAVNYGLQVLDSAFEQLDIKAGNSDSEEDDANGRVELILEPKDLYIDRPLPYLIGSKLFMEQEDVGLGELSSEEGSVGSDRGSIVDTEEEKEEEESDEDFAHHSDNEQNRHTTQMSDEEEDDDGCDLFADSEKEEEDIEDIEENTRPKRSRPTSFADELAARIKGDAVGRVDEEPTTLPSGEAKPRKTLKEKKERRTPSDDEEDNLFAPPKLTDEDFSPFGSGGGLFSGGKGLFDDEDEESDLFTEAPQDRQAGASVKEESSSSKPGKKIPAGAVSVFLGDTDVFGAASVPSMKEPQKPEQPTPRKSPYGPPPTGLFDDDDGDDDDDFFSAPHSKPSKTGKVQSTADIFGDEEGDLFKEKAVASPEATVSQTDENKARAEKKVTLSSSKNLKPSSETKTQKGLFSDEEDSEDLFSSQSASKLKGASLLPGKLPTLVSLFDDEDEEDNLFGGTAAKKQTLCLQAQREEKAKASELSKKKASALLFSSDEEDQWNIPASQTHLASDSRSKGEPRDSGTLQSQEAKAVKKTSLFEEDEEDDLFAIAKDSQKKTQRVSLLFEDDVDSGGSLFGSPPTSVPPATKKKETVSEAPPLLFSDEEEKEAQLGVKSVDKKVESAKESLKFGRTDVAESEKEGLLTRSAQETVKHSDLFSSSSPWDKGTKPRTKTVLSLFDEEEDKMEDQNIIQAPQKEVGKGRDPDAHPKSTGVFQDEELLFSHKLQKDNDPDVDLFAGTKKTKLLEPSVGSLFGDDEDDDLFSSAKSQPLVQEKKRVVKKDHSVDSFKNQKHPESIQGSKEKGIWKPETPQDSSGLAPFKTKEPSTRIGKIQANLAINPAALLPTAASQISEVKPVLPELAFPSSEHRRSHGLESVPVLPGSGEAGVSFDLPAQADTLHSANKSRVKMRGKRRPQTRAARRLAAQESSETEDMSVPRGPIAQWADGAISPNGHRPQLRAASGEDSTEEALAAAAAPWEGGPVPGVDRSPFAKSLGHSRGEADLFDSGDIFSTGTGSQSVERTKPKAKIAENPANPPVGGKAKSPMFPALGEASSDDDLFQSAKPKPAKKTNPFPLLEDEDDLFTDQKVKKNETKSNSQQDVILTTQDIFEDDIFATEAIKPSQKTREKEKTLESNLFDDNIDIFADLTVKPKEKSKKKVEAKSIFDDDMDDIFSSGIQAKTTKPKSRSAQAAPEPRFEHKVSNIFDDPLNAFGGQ
inactive: IRAK-1-4 Inhibitor I -0.002 | ibrutinib -0.013 | [1] 0.054 | ralimetinib 0.013 | [2] 0.047 | [4] 0.025 | pinometostat 0.033 | [5] -0.004 | [6] -0.044 | [7] -0.053 | [8] -0.012 | [9] -0.039 | [10] -0.014 | Nexturastat A 0.004 | vemurafenib -0.041 | [11] -0.005 | [12] 0.085 | givinostat 0.004 | barasertib 0.032
active: [3] -0.266

VPS28 (UniProt Q9UK41)
UniProt Q9UK41, sequence (Q9UK41 whole entry, looked up): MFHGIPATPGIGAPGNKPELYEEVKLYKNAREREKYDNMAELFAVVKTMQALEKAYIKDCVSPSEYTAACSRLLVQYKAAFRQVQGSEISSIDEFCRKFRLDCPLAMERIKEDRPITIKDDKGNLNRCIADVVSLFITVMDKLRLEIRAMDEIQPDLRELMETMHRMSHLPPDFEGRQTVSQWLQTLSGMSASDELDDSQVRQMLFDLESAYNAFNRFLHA
inactive: IRAK-1-4 Inhibitor I -0.052 | ibrutinib 0.058 | [1] -0.018 | ralimetinib -0.051 | [2] -0.13 | [3] -0.189 | [4] 0.027 | pinometostat 0.059 | [5] 0.075 | [6] 0.04 | [7] 0.029 | [8] -0.044 | [9] 0.055 | [10] 0.004 | Nexturastat A -0.018 | vemurafenib 0.041 | [11] -0.008 | [12] -0.074 | givinostat -0.024 | barasertib 0.061
